We go through 35 compounds from PubChem BioAssay (NCATS).

SMILES strings stand for the structures. Inconclusive results are not listed. Values without a mark were called inactive. Activity calls are given as the source filed them. The call rests on the fitted dose curve; in most records, active means well fitted curve in the direction sought with a large enough effect; inconclusive means small, poorly fitted or top-dose-only effect, or another doubt; inactive means no such curve, though single readings can be large; an effect the other way counts as inactive or inconclusive.
Further: nearly all actives have a fitted effect of over 70% in size.
On the % scale 0 is the no-effect control and ±100 the full control effect; potency means the concentration at half of the fitted maximal effect.

The first assay is described as follows: Primary qHTS for inhibitors of nuclear receptor binding SET domain protein 2 (NSD2) in an isogenic RCH-ACV NSD2 p.E1099K mutant (9B) (AID 1645876). Conditions: RCH-ACV NSD2 E1099K (9B) viability, CellTiter-Glo, 72 h; series mostly up to 44.9 µM; activity change, negative = viability loss: at the top concentration. For orientation: Quantitative high-throughput screening tests each substance at several concentrations.
As for `CO/N=C(\C(=O)O)c1csc(NC(=O)CCl)n1`, the compound was classed as inactive. Take `COc1cc(S(N)(=O)=O)cc(C(=O)O)c1OC`: the “activity change, negative = viability loss” value was -3.63%.

As for `NCC[C@H](O)C(=O)N[C@@H]1C[C@H](N)[C@@H](O[C@H]2O[C@H](CN)[C@@H](O)[C@H](O)[C@@H]2O)[C@H](O)[C@@H]1O[C@H]1O[C@H](CO)[C@@H](O)[C@H](N)[C@@H]1O`, the activity change, negative = viability loss was 7.89% [at 0.588 µM].

As for `CCOC(=O)Oc1ccc(CCNC(=O)[C@H](CCSC)NC(C)=O)cc1OC(=O)OCC`, the “activity change, negative = viability loss” value was 3.73%. As to `CC(=O)Nc1c(I)c(NC(C)=O)c(I)c(C(=O)O)c1I`, the call was inactive. For the compound `Cc1coc2ccccc2c1=O`, the “activity change, negative = viability loss” value is 8.59%. For `O=C(O)c1ccc(OCCN2CCCCC2)cc1`, the outcome was inactive. In the case of `C1=CC2C3C=CC(C3)C2C1` (stereo not given), the “activity change, negative = viability loss” value is -4.14% [at 91.9 µM]. For the compound `O=C(O)C(=O)Nc1cccc(-c2nn[nH]n2)c1`, the Potency entry is “inactive”. On to `O=C(CCCl)NCc1ccccc1`, for which the “activity change, negative = viability loss” value is -8.22%. As for `COc1cc(C=O)ccc1O`, the “activity change, negative = viability loss” value is 9.37%. The same measure, in the same setting: the value for `Cc1cnc(NS(=O)(=O)c2ccc(N)cc2)nc1` was 7.45%; that for `CCCC(CCC)(C(=O)OCC)C(=O)OCC` was -11.9%. `CC(C)(C)C1CCC(CC2=C(O)c3ccccc3C(=O)C2=O)CC1` (stereo not given): the Potency is 7.5 µM (active). On to `CCO[C@H](Cc1ccc(OCCc2ccc(OS(C)(=O)=O)cc2)cc1)C(=O)O`, for which the “activity change, negative = viability loss” value is 5.51%.

A further assay can be described thus: Primary qHTS for inhibitors of nuclear receptor binding SET domain protein 2 (NSD2) in an RCH-ACV wild type WT cells (2C) (AID 1645877). Conditions: RCH-ACV (leukaemia line) NSD2 WT (2C) viability, CellTiter-Glo, 72 h; series mostly up to 44.9 µM; activity change, negative = cell killing: at the top concentration.
As for `C#Cc1ccc(-c2ccccc2F)cc1`, the “activity change, negative = cell killing” value was 5.81%. Take `O=C(COCCOCCOCC(=O)Nc1c(I)cc(I)c(C(=O)O)c1I)Nc1c(I)cc(I)c(C(=O)O)c1I`: the “activity change, negative = cell killing” value was 9.34%. For `CCCCCCCCCCCCCC[N+](C)(C)C`, the Potency is 0.266 µM (active).

On to `CC(C)(C)C(=O)OCOC(=O)C1N2C(=O)CC2S(=O)(=O)C1(C)C` (stereo not given), for which the “activity change, negative = cell killing” value is -2.82%.

Consider `Cc1[nH]cnc1-c1ccc(Cl)cc1`, for which the “activity change, negative = cell killing” value was -10.9%. Same read-out and setting: next, `O=C(O)Cn1c(=O)n(Cc2ccc(Br)cc2F)c(=O)c2ccc(Cl)cc21`: -8.46%; `O=C(Oc1ccccc1)c1cccc(C(=O)Oc2ccccc2)c1`: -16.7% [at 91.9 µM]. On to `CCOC(=O)C(O)c1ccccc1` (stereo not given), for which the compound was classed as inactive.

Turning to `Brc1ccccc1-c1ccccc1`, the “activity change, negative = cell killing” value was 7.32% [at 91.9 µM]. For `CC(COc1ccccc1)NN` (stereo not given), the “activity change, negative = cell killing” value is 1.63%. On to `CCOc1c(N2CCOCC2)cnn(C)c1=O`, for which the “activity change, negative = cell killing” value is -1.79%.

For the compound `CC(C)(C)C(O)/C=C/c1ccc2c(c1)OCO2` (stereo not given), the “activity change, negative = cell killing” value is -9.51%. `Nc1nnnn1-c1ccccc1`: the “activity change, negative = cell killing” value was 9.3%.

Take `COC(=O)CCCCC(CCSS/C(CCO)=C(\C)N(C=O)Cc1cnc(C)nc1N)SC(C)=O` (stereo not given): the “activity change, negative = cell killing” value was -4.07%. The same measure, in the same setting: the value for `COC(=O)c1cc(Cl)ccc1NS(=O)(=O)C(F)(F)F` was 6.22%; that for `C/C(=N\O)[C@@H](C)NCC(C)(C)CN[C@H](C)/C(C)=N/O` was -25.5%.

As for `CCOc1ccccc1OCC1CNCCO1` (stereo not given), the “activity change, negative = cell killing” value was 3.57%.

`CCN(CC)CC(=O)Oc1ccc(NC(C)=O)cc1`: the outcome was inactive. The same measure, in the same setting: the value for `COC(=O)c1cc(S(N)(=O)=O)ccc1OC` was “inactive”.

For `CC1(C)S[C@@H]2[C@H](NC(=O)C(c3ccccc3)S(=O)(=O)O)C(=O)N2[C@H]1C(=O)O` (stereo not given in full), the “activity change, negative = cell killing” value is 3.91%.

In the case of `CO/N=C(\C(=O)O)c1csc(NC(=O)CCl)n1`, the call was inactive. Same read-out and setting: next, `COc1cc(S(N)(=O)=O)cc(C(=O)O)c1OC`: “inactive”. As to `NCC[C@H](O)C(=O)N[C@@H]1C[C@H](N)[C@@H](O[C@H]2O[C@H](CN)[C@@H](O)[C@H](O)[C@@H]2O)[C@H](O)[C@@H]1O[C@H]1O[C@H](CO)[C@@H](O)[C@H](N)[C@@H]1O`, the activity change, negative = cell killing was -24.5% [at 0.588 µM].

Consider `CCOC(=O)Oc1ccc(CCNC(=O)[C@H](CCSC)NC(C)=O)cc1OC(=O)OCC`, for which the “activity change, negative = cell killing” value is -13.2%. Still for that read-out and setting: next, `CC(=O)Nc1c(I)c(NC(C)=O)c(I)c(C(=O)O)c1I`: 7.48%.

Take `Cc1coc2ccccc2c1=O`: the result was inactive. As for `O=C(O)c1ccc(OCCN2CCCCC2)cc1`, the “activity change, negative = cell killing” value was 5.23%. Regarding `C1=CC2C3C=CC(C3)C2C1` (stereo not given), the “outcome” value is “inactive [at 91.9 µM]”. As to `O=C(O)C(=O)Nc1cccc(-c2nn[nH]n2)c1`, the Potency entry is “inactive”. Regarding `O=C(CCCl)NCc1ccccc1`, the “activity change, negative = cell killing” value was 6.95%. Regarding `COc1cc(C=O)ccc1O`, the “activity change, negative = cell killing” value is 1.13%. For `Cc1cnc(NS(=O)(=O)c2ccc(N)cc2)nc1`, the “activity change, negative = cell killing” value was -1.33%. In the case of `CCCC(CCC)(C(=O)OCC)C(=O)OCC`, the “activity change, negative = cell killing” value was 4.72%. Turning to `CC(C)(C)C1CCC(CC2=C(O)c3ccccc3C(=O)C2=O)CC1` (stereo not given), the Potency was 9.44 µM (active). Regarding `CCO[C@H](Cc1ccc(OCCc2ccc(OS(C)(=O)=O)cc2)cc1)C(=O)O`, the “activity change, negative = cell killing” value was -4.82%.
